The results in this text go back to PubChem BioAssay AID1851 (National Center for Advancing Translational Sciences (NCATS), 2009).

Each structure is given as a SMILES string. “And” between values parts separate entries of the source, which are not always exact repeats. Equal entries are not always repeated. About 4,000 (25%) of roughly 16,000 compounds were called active. Not shown: some 26% with an inconclusive outcome. Calls follow the shape of the dose curve; as a rule, active = well fitted curve in the direction sought with a large enough effect; inconclusive = small, poorly fitted or top-dose-only effect, or effect the other way; inactive = no such curve, though single readings can be large or run the other way. A selection follows. Some structures have more than one record in an assay (separate samples or runs), and their calls can disagree.
% is scaled to controls: 0 for no effect and ±100 for the full control effect.

For this test, the target named is Cytochrome P450 2C9 (Homo sapiens) (UniProt P11712). Description: Cytochrome panel assay with activity outcomes. The note with it: recombinant CYP, pro-luciferin dealkylation, luminescence, p450-cyp2c9; series mostly up to 57.1 µM.
Cytochrome P450 2C9 (Homo sapiens), sequence (P11712 whole entry, looked up): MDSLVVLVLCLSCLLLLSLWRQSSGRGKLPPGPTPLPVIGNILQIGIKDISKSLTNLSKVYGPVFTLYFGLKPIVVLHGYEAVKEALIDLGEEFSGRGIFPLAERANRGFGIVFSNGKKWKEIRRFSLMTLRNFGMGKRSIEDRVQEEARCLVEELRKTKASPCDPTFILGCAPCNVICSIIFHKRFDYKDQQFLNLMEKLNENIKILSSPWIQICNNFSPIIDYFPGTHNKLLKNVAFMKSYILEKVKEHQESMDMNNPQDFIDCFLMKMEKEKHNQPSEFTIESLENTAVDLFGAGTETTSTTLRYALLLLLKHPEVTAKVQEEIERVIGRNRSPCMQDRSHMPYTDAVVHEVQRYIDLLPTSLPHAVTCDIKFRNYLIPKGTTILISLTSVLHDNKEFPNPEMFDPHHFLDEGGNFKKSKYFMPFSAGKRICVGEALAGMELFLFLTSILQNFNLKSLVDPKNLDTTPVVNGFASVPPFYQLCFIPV
The term AC50 denotes the concentration giving half of the maximal activity seen. On to `Cc1ccc(S(=O)(=O)NC(=O)c2cccn2C)cc1`, for which the half-maximal activity concentration (AC50) was 15.8 µM (active).
On the same count and under the same terms, the result for `COc1ccc([N+](=O)[O-])cc1COc1ccc2c(-c3ccccc3)cc(=O)oc2c1` reads 7.08 µM (active); that for `Cc1ccc(C(=O)C(OC(=O)CNS(=O)(=O)c2ccccc2)c2ccccc2)cc1` (stereo not drawn), 7.08 µM (active).
The same measure, in the same setting: the entry for `Cc1cc(C)nc(NN2C(=O)/C(=C/c3ccccc3)SC2=S)n1` is “inactive”.
For the compound `COC(=O)N1CCC2(CC1)CN(C(=O)Nc1cccc(C#N)c1)C2`, the AC50 entry was “inactive”.
On the same count and under the same terms, the figure for `O=C1CC(c2cccs2)c2cc3c(cc2N1)OCO3` (stereo not drawn) is 15.8 µM (active); for `O=C1C(=O)c2ccccc2C(O)=C1C(CCc1ccccc1)C1=C(O)c2ccccc2C(=O)C1=O` it is 3.16 µM (active).
Same read-out and setting: the entry for `COc1cccc(C(c2c(C)[nH]n(-c3ccccc3)c2=O)c2c(C)[nH]n(-c3ccccc3)c2=O)c1O` is “inactive”; for `Cc1cc(OCCn2cc(/C(N)=N/O)c3ccccc32)ccc1Cl` it is 12.6 µM (active).
Consider `CCc1cc2c(nc1CC)CCN(CC/C(C)=N/OC[C@@H](O)COCc1ccco1)C2`, for which the activity, negative = inhibition was 17.1% [at 11.4 µM] (inactive).
Take `COC(=O)[C@@]1(Cc2ccccc2)[C@@H]2C(=CC(=O)[C@H]2CC(=O)C(=O)N(C)C)CN1C(=O)c1ccccc1`: the AC50 entry was “inactive”.
Turning to `N[C@@H](CO)C(=O)O`, the AC50 entry was “inactive”.
On the same count and under the same terms, the result for `CC1CC(C)CN(C(=O)CSc2nnc(CSc3ncccn3)n2C)C1` (stereo not drawn) reads “inactive”.
For `O=C(c1csnn1)N1CCC2(CC1)CCN(c1ncccn1)CC2`, the AC50 entry is “inactive”.
Still for that read-out and setting: the result for `O=C(c1ccco1)N1CCC2(CCN(Cc3ccncc3)CC2)CC1` reads 7.94 µM (active); that for `CCS(=O)(=O)N(C)[C@@H]1c2cc(C#N)ccc2OC(C)(C)[C@H]1O`, “inactive”; that for `COC(=O)C1=C(C)NC(C)=C([N+](=O)[O-])[C@H]1c1ccccc1C(F)(F)F`, 2 µM (active).
For the compound `CCOc1cc(NC(=S)Nc2cccc(C)c2)c(OCC)cc1NC(=O)CC(C)C`, the AC50 result is “inactive”.
On the same count and under the same terms, the figure for `C[C@@H](C(=O)Nc1ccc2ccccc2c1)[C@H]1C[C@]1(C)[C@H](NP(=O)(c1ccccc1)c1ccccc1)c1ccccc1` is 3.16 µM (active).
For the compound `NCCCc1c(-c2ccccc2)nc(N)[nH]c1=O`, the activity, negative = inhibition is -12.1% [at 11.4 µM] (inactive).
As to `CCOc1c2ccc(C(=O)NCCCCc3ccccc3)cc2nn1CC`, the AC50 is 11.2 µM (active).
As for `COc1ccccc1-c1cc(Nc2ccc(F)cc2)ncn1`, the activity, negative = inhibition was -2.06% [at 2.29 µM] (inactive).
Take `Clc1ccccc1-c1nccc(NCCN2CCOCC2)n1`: the activity, negative = inhibition is 29.8% [at 2.29 µM] (inactive).
As to `CN(C)C(=O)c1ccc(-c2cncnc2NCc2cccnc2)cc1`, the activity, negative = inhibition was 8.29% [at 2.29 µM] (inactive).
For `Cc1cc2c(nc1C)CCCN2C[C@H](O)CN1CCCc2nc(-c3ccc(Br)cc3)ccc21`, the concentration at half-maximal activity (AC50) was 2.51 µM (active).
On the same count and under the same terms, the result for `Cc1ccc(C(=O)CN(C(=O)c2ccc(Cl)cc2)N2C(=O)c3ccccc3C2=O)cc1` reads 3.16 µM (active); that for `COc1ccc(Oc2ncc3nc(-c4cccs4)c(=O)n(-c4ccccc4)c3n2)cc1`, “inactive”; that for `O=C(O)[C@H]1CCCN(CCC=C(c2ccccc2)c2ccccc2)C1`, “inactive and 7.94 µM (active)”.
Same read-out and setting: the entry for `Cc1nonc1NC(=O)N1CCCC1` is “inactive”; for `N#Cc1ccc(CN2CC3(CCN(C(=O)c4cccc(F)c4)CC3)C2)cc1` it is “inactive”; for `CCC(=O)Nc1ccc2c(c1)C(=O)c1ccccc1C2=O` it is 3.16 µM (active).
Same read-out and setting: the figure for `CC(C(=O)NC1CCCC1)N(C(=O)c1ccc(-c2ccccc2)[nH]1)c1ccccc1F` (stereo not drawn) is 5.01 µM (active); for `NC(=NCc1ccc(Cl)c(Cl)c1)NC(=O)c1nc(Cl)c(N)nc1N` it is “inactive”; for `CC(=O)N1CCC[C@@]2(CCN(c3ncccn3)C2)C1` it is “inactive”.
Consider `N#Cc1cccc(-c2nccc(NCc3cccs3)n2)c1`, for which the activity, negative = inhibition was 5.43% [at 2.29 µM] (inactive).
As for `CCc1ccc(C(CC(=O)c2ccc(Cl)cc2)C(=O)O)cc1` (stereo not drawn), the concentration at half-maximal activity (AC50) was 10 µM (active).
On to `COCCCNC(=O)C(=O)N/N=C/c1ccc(OCC(=O)Nc2cccc(Cl)c2C)c(OC)c1`, for which the AC50 entry is “inactive”.
On the same count and under the same terms, the result for `CCOC(=O)c1[nH]c2cc3c(cc2c1NC(=O)CN1CCC2(CC1)OCCO2)OCO3` reads “inactive”.
On the same count and under the same terms, the figure for `Cc1ccc2nc(SCC(=O)c3ccc4c(c3)OCO4)[nH]c2c1` is 5.01 µM (active); for `NCCCCNS(=O)(=O)c1ccc2c(Cl)cccc2c1` it is 2 µM (active).
As for `CC(=O)N(C)c1nnc(-c2cnccn2)s1`, the AC50 result is “inactive”.
Same read-out and setting: the figure for `COc1ccc2c(c1OC)C(=O)OC2[C@H]1c2c(cc3c(c2OC)OCO3)CCN1C` (stereo partly drawn) is 5.01 µM (active) and 2.51 µM (active).
Same read-out and setting: the result for `C=CCNC(=O)C1CCN(S(=O)(=O)CC)CC1` reads “inactive”; that for `Cc1cc(Oc2ccc(-c3ccccc3)cc2)nc(N2CCOCC2)n1`, 3.98 µM (active); that for `Cc1ccc(C(C(=O)NC2CCCCC2)N2CCN(C(=O)c3ccco3)CC2)cc1` (stereo not drawn), “inactive”.
Consider `COCCNc1ncnc2ccc(-c3ccccc3C(F)(F)F)cc12`, for which the activity, negative = inhibition was 11% [at 2.29 µM] (inactive).
Regarding `CCNc1ncc2nc(-c3ccccc3)c(=O)n(Cc3cccc(OC)c3)c2n1`, the AC50 entry is “inactive”.
Consider `CN1CCN(c2ncc3ncc(=O)n(CCC#N)c3n2)CC1`, for which the AC50 result is “inactive”.
Turning to `Clc1ccc2c(NC3CCC(N4CCCCC4)CC3)ccnc2c1` (stereo not drawn), the activity, negative = inhibition is 10.6% [at 11.4 µM] (inactive).
Same read-out and setting: the figure for `C[C@H](O/N=C1/[C@H]2O[C@@H]2[C@@H](O)[C@H]2[C@H]1CCn1c(=O)n(-c3ccccc3)c(=O)n12)c1cn([C@H]2COC[C@H]2O)nn1` is 0.305% [at 11.4 µM] (inactive).
In the case of `CC(C)C[C@H](NC(=O)[C@@H]1O[C@H]1C(=O)O)C(=O)NCCCCN=C(N)N`, the AC50 result is “inactive”.
As to `CCOc1ccc2c(ccc(/C=C\c3cc(C)c4cccnc4c3O)[n+]2C)c1`, the activity, negative = inhibition is 5.89% [at 11.4 µM] (inactive).
As for `C[C@@H](C(=O)NCCc1c[nH]c2ccccc12)[C@H]1C[C@]1(C)[C@H](NC(=O)OCc1ccccc1)c1ccccc1`, the AC50 is 0.631 µM (active).
In the case of `CC1(C)CC(=O)C(C(c2cccc(O)c2O)C2C(=O)CC(C)(C)CC2=O)C(=O)C1`, the activity, negative = inhibition is 3.72% [at 11.4 µM] (inactive).
On to `Nc1ccc(N2C(=O)c3ccccc3C2=O)c(Cl)c1`, for which the AC50 result was “inactive”.
Still for that read-out and setting: the result for `N#Cc1c(-c2ccccc2)nc(-c2ccccc2)[nH]c1=O` reads 0.316 µM (active); that for `CC(C)OCCCN1CN(S(=O)(=O)c2cccc(Cl)c2)c2nc3ccccc3nc21`, 2.82 µM (active); that for `CC1=NN(c2ccc(F)cc2)C(=O)C1C(c1cccc(O)c1)c1c(C)[nH]n(-c2ccc(F)cc2)c1=O` (stereo not drawn), 4.47 µM (active).
In the case of `CCC1(C)Cc2c(sc3nnn(CC(=O)Nc4ccc(C)cc4)c(=O)c23)CO1` (stereo not drawn), the AC50 is 11.2 µM (active).
With `COc1ccc(C(=O)OC(C)CN2CCN(C)CC2)cc1OC` (stereo not drawn), the AC50 entry is “inactive”.
Regarding `C[C@@H](c1ccccc1)N1C(=O)[C@H]2[C@H]3[C@H](O)[C@H](O)C/C(=N/OCc4ccccc4)[C@@H]3CC[C@@H]2C1=O`, the activity, negative = inhibition is -23.4% [at 11.4 µM] (inactive).
Take `O[C@H](C[C@@H]1CCCCN1)c1ccc2c(c1)oc1ccccc12`: the activity, negative = inhibition is -4.01% [at 11.4 µM] (inactive).
Turning to `Nc1nc2n[nH]nc2c(=O)[nH]1`, the AC50 result is “inactive”.
Same read-out and setting: the figure for `Clc1ccc(COC(Cn2ccnc2)c2ccc(Cl)cc2Cl)c(Cl)c1` (stereo not drawn) is 0.316 µM (active).
Take `Cc1ccc(/C(O)=C2/C(=O)C(=O)N(CCCn3ccnc3)C2c2ccccn2)cc1` (stereo not drawn): the concentration at half-maximal activity (AC50) was 4.47 µM (active).
On to `COc1cc(/C=C2/C(=N)N3OC(C)=CC3=NC2=O)ccc1OCCOc1ccc(C)cc1`, for which the AC50 entry is “inactive”.
Still for that read-out and setting: the figure for `Cn1cc(-c2nc3cnc(N4CCNCC4)nc3n(CCc3ccccc3)c2=O)c2ccccc21` is 10 µM (active); for `C=C(CC)C(=O)c1ccc(OCC(=O)O)c(Cl)c1Cl` it is 0.631 µM (active).
In the case of `CC(C)Cn1cnc2c(SCc3ccccn3)nc(N)nc21`, the activity, negative = inhibition was 0.334% [at 11.4 µM] (inactive).
In the case of `C=CC1=C[C@@H](O)C2OC2C12OCCCO2` (stereo partly drawn), the activity, negative = inhibition was 12.2% [at 11.4 µM] (inactive).
In the case of `Cc1ccc(NC(=O)Cn2nc([N+](=O)[O-])c(Br)c2C)cc1C`, the concentration at half-maximal activity (AC50) was 14.1 µM (active).
`CCc1cccc(CC)c1NC(=O)CN(CC(=O)O)CC(=O)O`: the activity, negative = inhibition was 29.9% [at 25.6 µM] (inactive).
Turning to `c1ccc2c(CSc3nnc(-c4ccncc4)o3)cccc2c1`, the concentration at half-maximal activity (AC50) is 0.178 µM (active).
For the compound `Cc1cccc(C)c1OCC(O)CNC(C)(C)C` (stereo not drawn), the AC50 entry was “inactive”.
For `CC(C)[C@@H](OCc1ccccc1)[C@H](C)/C=N\OC[C@@H](O)[C@@H]1O[C@@H]2OC(C)(C)O[C@@H]2[C@H]1O`, the activity, negative = inhibition is -22.1% [at 11.4 µM] (inactive).
As for `COc1cccc(Cn2c(=O)c(-c3cc(F)cc(F)c3)nc3cnc(N4CCNCC4)nc32)c1`, the AC50 is 7.94 µM (active).
For `O=P(O)(CCP(=O)(O)c1ccccc1)c1ccccc1`, the activity, negative = inhibition is 2.87% [at 11.4 µM] (inactive).
For the compound `COc1ccc(S(=O)(=O)N/N=C(/C)c2cccc(NC(=O)c3ccccc3Cl)c2)cc1`, the half-maximal activity concentration (AC50) is 0.2 µM (active).
On the same count and under the same terms, the result for `Cc1ccc(S(=O)(=O)NC(CC(C)C)C(=O)Oc2ccc3c4c(c(=O)oc3c2)CCC4)cc1` (stereo not drawn) reads “inactive”.
Turning to `Cc1ccc(-n2c(C)nnc2SCC(=O)N2CCc3ccccc3C2)cc1C`, the AC50 entry is “inactive”.
Regarding `COc1ncc2nc(-c3cc(F)cc(F)c3)c(=O)n(CCC#N)c2n1`, the AC50 entry was “inactive”.
Turning to `CSc1nc2n(n1)C(c1cc(Br)ccc1F)C(C(=O)N(C)C)=C(C)N2` (stereo not drawn), the AC50 was 22.4 µM (active).
Turning to `C[C@](N)(Cc1ccc(O)c(O)c1)C(=O)O`, the AC50 entry is “inactive”.
On the same count and under the same terms, the result for `COC(Cc1nnc(SC)n1-c1ccccc1)OC` reads “inactive”.
The same measure, in the same setting: the figure for `Cc1ccc(-n2nc3c(c2NC(=O)c2cccs2)CSC3)cc1` is 3.55 µM (active); for `CCc1ccc(CN(C(=O)c2cc3ccccc3oc2=O)C2CCS(=O)(=O)C2)cc1` (stereo not drawn) it is 8.91 µM (active); for `O=c1[nH][nH]c(C(F)(F)F)c1C=Nc1ccccc1Cl` it is “inactive”.
Still for that read-out and setting: the result for `Cc1noc(C)c1C(=O)N1CCC[C@@]2(CCN(Cc3cc(C(F)(F)F)cc(C(F)(F)F)c3)C2)C1` reads “inactive”; that for `CC1Cc2ccccc2N1Cc1nc2cc(C(F)(F)F)ccc2c(=O)[nH]1` (stereo not drawn), 5.01 µM (active).
Turning to `Clc1ccc2c(c1)C(c1cccs1)=NNC(c1cccnc1)=N2`, the AC50 was 11.2 µM (active).
Same read-out and setting: the result for `CC12CCC(C(=O)O)(C/C1=N\O)C2(C)C` (stereo not drawn) reads “inactive”; that for `C/C(=N\NC(=O)c1ccccc1C)c1ccc(NC(=O)c2cccs2)cc1`, 14.1 µM (active).
`Cc1ccc(C(=O)C(OC(=O)CN2C(=O)c3ccccc3C2=O)c2ccccc2)cc1` (stereo not drawn): the AC50 result is “inactive”.
